Assay [1] has as its target 5'-AMP-activated protein kinase catalytic subunit alpha-2 (Homo sapiens) (UniProt P54646). The conditions noted are these: at 1 µM.
The target in assay [2] is T1, NUAK family SNF1-like kinase 1 (Homo sapiens) (UniProt O60285).
T1 sequence (whole entry): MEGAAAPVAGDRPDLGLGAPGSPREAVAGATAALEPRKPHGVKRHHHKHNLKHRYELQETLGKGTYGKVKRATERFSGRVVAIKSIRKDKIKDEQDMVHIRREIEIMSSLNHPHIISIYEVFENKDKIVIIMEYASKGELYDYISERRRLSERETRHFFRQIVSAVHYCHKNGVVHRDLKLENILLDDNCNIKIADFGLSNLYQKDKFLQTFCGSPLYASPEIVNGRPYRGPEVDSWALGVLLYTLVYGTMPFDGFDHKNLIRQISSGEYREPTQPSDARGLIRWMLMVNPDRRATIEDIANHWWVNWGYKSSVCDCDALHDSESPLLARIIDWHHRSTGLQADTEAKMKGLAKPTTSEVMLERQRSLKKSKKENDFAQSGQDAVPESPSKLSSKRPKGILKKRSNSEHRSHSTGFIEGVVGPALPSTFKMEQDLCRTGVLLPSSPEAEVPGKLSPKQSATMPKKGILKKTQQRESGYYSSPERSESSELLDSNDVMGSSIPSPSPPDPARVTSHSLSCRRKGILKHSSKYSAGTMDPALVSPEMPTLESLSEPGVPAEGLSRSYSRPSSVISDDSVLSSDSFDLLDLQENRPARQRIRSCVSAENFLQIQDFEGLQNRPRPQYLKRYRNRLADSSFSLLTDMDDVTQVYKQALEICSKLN
The conditions noted are these: at 0.1 µM.

The target in assay [3] is T1, NUAK family SNF1-like kinase 1 (Homo sapiens). The conditions noted are these: at 1 µM.
The target in assay [4] is T2, Serine/threonine-protein kinase BRSK1 (Homo sapiens) (UniProt Q8TDC3).
T2 sequence (whole entry): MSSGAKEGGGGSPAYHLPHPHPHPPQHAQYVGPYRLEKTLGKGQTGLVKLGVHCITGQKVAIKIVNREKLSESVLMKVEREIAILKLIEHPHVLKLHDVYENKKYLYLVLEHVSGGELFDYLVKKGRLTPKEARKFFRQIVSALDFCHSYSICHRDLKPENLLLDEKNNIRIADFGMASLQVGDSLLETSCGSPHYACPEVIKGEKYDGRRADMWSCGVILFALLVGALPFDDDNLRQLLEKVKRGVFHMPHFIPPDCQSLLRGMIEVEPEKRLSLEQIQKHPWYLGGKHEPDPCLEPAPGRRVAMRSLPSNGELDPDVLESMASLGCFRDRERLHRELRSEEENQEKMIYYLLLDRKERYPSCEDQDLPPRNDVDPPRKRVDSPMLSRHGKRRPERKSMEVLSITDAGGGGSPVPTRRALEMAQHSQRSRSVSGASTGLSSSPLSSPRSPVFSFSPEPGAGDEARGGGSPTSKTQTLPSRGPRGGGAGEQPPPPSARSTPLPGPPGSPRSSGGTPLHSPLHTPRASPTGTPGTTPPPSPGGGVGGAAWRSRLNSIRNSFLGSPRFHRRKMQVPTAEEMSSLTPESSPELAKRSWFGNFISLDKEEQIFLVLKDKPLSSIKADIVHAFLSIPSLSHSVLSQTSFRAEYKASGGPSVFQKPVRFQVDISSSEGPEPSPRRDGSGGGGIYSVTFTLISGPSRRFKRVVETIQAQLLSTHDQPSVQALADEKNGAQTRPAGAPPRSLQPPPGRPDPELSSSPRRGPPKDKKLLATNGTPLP
The conditions noted are these: at 0.1 µM.

For assay [5], the target named is T2, Serine/threonine-protein kinase BRSK1 (Homo sapiens). The conditions noted are these: at 1 µM.
Assay [6] deals with T3, Serine/threonine-protein kinase BRSK2 (Homo sapiens) (UniProt Q8IWQ3).
T3 sequence (whole entry): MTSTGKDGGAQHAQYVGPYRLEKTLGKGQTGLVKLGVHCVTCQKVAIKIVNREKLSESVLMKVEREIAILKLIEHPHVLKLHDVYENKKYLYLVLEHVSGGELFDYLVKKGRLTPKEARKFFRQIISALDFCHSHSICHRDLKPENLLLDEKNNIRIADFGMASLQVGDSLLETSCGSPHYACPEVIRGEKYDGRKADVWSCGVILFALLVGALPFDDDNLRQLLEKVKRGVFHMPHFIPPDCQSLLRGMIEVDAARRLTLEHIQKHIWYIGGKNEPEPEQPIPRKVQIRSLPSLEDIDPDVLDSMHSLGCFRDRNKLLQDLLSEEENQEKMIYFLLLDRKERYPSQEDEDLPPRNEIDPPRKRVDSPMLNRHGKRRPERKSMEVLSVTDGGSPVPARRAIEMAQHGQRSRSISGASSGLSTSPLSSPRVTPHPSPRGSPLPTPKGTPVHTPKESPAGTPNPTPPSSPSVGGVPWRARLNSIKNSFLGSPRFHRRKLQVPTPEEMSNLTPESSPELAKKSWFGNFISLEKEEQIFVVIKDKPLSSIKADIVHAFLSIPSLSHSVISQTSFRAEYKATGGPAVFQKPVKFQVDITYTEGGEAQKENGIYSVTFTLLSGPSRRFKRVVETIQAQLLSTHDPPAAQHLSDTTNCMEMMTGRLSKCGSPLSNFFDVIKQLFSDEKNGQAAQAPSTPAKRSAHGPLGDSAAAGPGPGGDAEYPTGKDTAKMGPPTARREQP
The settings on record: at 0.1 µM.

The target of assay [7] is T3, Serine/threonine-protein kinase BRSK2 (Homo sapiens). The conditions noted are these: at 1 µM.
Assay [8] deals with Calcium/calmodulin-dependent protein kinase type 1D (Homo sapiens) (UniProt Q8IU85). The conditions noted are these: at 0.1 µM.
Sequence of Calcium/calmodulin-dependent protein kinase type 1D (Homo sapiens) (Q8IU85 whole entry, looked up): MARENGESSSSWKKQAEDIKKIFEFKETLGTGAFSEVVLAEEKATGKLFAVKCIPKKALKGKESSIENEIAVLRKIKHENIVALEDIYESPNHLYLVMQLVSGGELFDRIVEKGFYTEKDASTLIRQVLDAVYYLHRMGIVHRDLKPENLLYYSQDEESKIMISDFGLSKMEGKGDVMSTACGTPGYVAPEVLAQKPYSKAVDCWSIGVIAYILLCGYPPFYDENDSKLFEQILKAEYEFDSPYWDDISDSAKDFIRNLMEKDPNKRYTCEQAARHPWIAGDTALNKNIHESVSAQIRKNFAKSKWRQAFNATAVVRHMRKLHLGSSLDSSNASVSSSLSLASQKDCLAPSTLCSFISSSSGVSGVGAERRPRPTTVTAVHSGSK
For assay [9] the target is unchanged. The settings on record: at 1 µM.
Assay [10] has as its target Calcium/calmodulin-dependent protein kinase type II subunit alpha (Homo sapiens) (UniProt Q9UQM7). The conditions noted are these: at 0.1 µM.
Assay [11] has the same target. The settings on record: at 1 µM.
The target of assay [12] is Calcium/calmodulin-dependent protein kinase type II subunit delta (Homo sapiens) (UniProt Q13557). The conditions noted are these: at 0.1 µM.
Sequence of Calcium/calmodulin-dependent protein kinase type II subunit delta (Homo sapiens) (Q13557 whole entry): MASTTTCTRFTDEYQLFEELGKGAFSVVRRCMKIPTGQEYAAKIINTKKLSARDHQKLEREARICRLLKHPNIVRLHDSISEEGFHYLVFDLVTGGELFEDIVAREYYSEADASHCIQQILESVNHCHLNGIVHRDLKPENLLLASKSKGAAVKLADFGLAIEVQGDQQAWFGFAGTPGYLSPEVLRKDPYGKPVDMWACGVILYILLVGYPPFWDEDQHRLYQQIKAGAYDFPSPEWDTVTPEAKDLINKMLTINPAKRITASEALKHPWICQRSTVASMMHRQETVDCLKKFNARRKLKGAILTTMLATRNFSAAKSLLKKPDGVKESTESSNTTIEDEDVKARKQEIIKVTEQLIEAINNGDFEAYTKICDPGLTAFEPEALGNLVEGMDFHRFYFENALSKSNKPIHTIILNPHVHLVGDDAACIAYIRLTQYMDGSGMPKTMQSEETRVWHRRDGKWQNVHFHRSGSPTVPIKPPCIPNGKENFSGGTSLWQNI
For assay [13] the target is unchanged. The conditions noted are these: at 1 µM.
Assay [14] deals with T4, Calcium/calmodulin-dependent protein kinase type IV (Homo sapiens) (UniProt Q16566).
T4 sequence (whole entry): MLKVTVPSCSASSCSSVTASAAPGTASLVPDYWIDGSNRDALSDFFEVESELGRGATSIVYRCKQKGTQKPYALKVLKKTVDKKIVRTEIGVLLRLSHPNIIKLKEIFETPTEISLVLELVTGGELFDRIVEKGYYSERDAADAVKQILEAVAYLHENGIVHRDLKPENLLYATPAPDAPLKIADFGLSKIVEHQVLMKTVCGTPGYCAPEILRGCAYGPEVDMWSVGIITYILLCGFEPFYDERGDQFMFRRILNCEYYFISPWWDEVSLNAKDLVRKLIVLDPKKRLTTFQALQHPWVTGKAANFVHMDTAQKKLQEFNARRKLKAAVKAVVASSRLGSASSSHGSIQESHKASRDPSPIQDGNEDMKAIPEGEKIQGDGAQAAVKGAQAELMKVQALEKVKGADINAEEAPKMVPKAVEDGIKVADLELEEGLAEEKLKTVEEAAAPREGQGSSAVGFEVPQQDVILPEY
The settings on record: at 0.1 µM.

Assay [15] deals with T4, Calcium/calmodulin-dependent protein kinase type IV (Homo sapiens). The settings on record: at 1 µM.
The target of assay [16] is T5, Serine/threonine-protein kinase Chk1 (Homo sapiens) (UniProt O14757).
T5 sequence (whole entry): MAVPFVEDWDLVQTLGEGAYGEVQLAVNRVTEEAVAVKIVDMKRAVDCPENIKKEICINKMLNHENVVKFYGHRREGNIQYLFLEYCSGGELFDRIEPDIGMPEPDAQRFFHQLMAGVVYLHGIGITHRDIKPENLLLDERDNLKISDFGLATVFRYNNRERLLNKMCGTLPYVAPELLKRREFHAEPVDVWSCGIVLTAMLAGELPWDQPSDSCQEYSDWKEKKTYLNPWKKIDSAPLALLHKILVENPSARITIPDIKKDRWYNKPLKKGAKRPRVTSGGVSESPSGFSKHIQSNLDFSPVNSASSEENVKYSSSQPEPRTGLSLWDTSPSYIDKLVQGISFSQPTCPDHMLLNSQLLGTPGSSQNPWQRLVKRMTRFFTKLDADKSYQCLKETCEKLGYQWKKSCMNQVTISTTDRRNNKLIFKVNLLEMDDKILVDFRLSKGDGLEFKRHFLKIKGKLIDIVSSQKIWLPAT
The settings on record: at 0.1 µM.

Assay [17] concerns the target T5, Serine/threonine-protein kinase Chk1 (Homo sapiens). The conditions noted are these: at 1 µM.
The target in assay [18] is Serine/threonine-protein kinase Chk2 (Homo sapiens) (UniProt O96017). The conditions noted are these: at 0.1 µM.
Sequence of Serine/threonine-protein kinase Chk2 (Homo sapiens) (O96017 whole entry): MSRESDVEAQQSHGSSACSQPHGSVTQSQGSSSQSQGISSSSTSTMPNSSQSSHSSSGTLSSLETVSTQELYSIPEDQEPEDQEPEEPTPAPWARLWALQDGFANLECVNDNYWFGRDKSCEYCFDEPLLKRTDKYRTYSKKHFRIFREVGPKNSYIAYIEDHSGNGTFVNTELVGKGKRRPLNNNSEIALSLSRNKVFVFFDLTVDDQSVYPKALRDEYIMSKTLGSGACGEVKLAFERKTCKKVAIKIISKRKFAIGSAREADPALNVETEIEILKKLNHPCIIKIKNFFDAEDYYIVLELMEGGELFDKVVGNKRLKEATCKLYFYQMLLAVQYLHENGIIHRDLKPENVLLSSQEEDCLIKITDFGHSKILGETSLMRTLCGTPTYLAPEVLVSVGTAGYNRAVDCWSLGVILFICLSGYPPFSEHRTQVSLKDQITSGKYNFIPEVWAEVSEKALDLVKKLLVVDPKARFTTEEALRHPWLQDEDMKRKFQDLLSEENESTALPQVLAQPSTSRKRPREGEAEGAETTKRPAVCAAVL
For assay [19] the target is unchanged. The settings on record: at 1 µM.
The target of assay [20] is Death-associated protein kinase 1 (Homo sapiens) (UniProt P53355). The conditions noted are these: at 0.1 µM.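 Note: reported figure is the mean inhibition of DAPK1.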
Sequence of Death-associated protein kinase 1 (Homo sapiens) (P53355 whole entry, looked up): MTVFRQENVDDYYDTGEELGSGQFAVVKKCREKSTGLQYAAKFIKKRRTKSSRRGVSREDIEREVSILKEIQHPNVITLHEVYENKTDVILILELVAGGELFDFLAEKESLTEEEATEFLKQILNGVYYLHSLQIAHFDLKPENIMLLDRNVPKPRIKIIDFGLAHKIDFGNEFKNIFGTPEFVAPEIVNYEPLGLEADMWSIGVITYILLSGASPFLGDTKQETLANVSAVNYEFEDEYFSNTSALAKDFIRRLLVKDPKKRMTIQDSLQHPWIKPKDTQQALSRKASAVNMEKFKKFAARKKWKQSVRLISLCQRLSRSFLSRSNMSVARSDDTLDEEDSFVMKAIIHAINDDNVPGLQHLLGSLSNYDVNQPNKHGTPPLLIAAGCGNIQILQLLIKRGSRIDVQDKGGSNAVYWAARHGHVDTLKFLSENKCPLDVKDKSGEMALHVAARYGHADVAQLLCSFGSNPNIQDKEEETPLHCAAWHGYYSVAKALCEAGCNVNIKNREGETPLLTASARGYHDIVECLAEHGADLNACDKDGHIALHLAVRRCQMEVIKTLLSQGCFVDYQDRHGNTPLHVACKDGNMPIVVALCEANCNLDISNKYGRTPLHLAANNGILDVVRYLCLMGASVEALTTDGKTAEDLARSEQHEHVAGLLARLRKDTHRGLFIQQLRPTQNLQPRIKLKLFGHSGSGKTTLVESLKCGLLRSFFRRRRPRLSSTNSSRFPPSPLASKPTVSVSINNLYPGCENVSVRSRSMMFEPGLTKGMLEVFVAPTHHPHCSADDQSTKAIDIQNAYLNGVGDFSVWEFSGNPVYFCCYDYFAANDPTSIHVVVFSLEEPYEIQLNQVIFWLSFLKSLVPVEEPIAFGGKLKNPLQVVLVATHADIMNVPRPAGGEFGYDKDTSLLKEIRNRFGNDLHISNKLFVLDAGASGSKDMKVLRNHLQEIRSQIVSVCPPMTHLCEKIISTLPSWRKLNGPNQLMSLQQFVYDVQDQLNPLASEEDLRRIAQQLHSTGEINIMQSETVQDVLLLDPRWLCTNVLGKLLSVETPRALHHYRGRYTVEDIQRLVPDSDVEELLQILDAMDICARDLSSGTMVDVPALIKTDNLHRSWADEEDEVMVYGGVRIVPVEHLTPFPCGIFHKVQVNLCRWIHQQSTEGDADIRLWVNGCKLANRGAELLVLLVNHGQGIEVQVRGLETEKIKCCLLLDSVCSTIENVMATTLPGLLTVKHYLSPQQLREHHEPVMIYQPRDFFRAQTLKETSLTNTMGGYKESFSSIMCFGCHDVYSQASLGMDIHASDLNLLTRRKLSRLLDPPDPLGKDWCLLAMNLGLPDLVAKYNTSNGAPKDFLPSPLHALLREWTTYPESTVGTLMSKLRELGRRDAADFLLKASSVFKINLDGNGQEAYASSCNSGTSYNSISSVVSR

SMILES strings stand for the structures.

As usually defined, the inhibition is the relative decrease from the control value, in per cent.

Sequence of Calcium/calmodulin-dependent protein kinase type II subunit alpha (Homo sapiens) (Q9UQM7 whole entry): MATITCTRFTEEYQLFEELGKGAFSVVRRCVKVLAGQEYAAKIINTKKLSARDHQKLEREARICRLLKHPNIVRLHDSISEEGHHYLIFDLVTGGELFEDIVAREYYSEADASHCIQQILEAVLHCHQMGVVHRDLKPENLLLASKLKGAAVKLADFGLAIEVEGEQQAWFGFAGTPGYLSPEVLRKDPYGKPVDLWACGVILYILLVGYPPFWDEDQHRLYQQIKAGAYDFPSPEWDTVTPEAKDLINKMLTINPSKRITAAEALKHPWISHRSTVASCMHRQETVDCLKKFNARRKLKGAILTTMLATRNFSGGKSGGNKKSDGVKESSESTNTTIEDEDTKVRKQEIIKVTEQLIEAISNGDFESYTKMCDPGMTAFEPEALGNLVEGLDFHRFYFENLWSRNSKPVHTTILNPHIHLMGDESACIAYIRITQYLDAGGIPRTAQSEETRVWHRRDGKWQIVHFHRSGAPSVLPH
Sequence of 5'-AMP-activated protein kinase catalytic subunit alpha-2 (Homo sapiens) (P54646 whole entry, looked up): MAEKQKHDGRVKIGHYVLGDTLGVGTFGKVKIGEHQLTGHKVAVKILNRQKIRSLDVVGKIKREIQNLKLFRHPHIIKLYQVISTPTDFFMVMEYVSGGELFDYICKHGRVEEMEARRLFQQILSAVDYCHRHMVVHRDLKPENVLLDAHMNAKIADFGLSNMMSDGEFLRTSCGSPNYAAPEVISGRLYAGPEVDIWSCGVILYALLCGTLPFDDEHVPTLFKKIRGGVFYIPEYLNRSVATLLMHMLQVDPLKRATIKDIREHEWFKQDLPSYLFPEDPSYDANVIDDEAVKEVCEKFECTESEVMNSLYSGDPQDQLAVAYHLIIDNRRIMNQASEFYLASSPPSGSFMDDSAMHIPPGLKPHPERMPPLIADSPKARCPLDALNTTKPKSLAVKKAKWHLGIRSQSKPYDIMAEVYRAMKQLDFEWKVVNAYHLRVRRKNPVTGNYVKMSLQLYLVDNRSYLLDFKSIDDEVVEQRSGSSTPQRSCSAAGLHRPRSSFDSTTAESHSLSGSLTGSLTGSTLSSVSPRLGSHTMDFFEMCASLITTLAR

As to `CC(C)=Cc1cccc2c1/C(=N/Nc1ccc(S(N)(=O)=O)cc1)C(=O)N2`, the inhibition in assay [1] stood at 40.2%; in assay [2], 80.3%; in assay [3], 87.3%; in assay [4] it was 7.32%; in assay [5] it was 45%; in assay [6], 14.6%. The inhibition in assay [7] stood at 58.2%; in assay [8] it was 0.31%; in assay [9], 1.3%; in assay [10] it was 2.92%; in assay [11], 6.48%; in assay [12], 2.83%. Moreover, the inhibition in assay [13] was 11.3%; in assay [14] it was -1.55%; in assay [15] it was -0.74%; in [16], 6.35%; in assay [17], 10.3%; in [18], 5.36%. Besides, the inhibition turned out to be 9.14% in assay [19] and 9.26% in assay [20].

As for `NC(=O)c1ccc(-c2nc(-c3ccccn3)c(-c3ccc4c(c3)OCO4)[nH]2)cc1`, the inhibition was 2.23% in assay [1]; 0.4% in [2]; 1.15% in [3]; -0.32% in assay [4]; -0.03% in assay [5]; 0.53% in assay [6]. Besides, the inhibition in [7] stood at 1.06%; in assay [8], 0.53%; in [9], 0.23%; in assay [10], 1.86%; in [11], 3.33%; in assay [12], 1.17%. Also, the inhibition in assay [13] is 1.87%; in [14] it was 0.57%; in assay [15] it was 0.4%; in assay [16] it was -1.44%; in assay [17], 2.65%; in assay [18], 1.07%. For the same compound, the results for the inhibition in [19] and in assay [20] were 1.89% and 2.4%, respectively.

Consider `Cc1cccc(-c2n[nH]cc2-c2ccc3ncccc3n2)n1`, for which the inhibition is 1.54% in assay [1]; 0.78% in assay [2]; 4.74% in [3]; 0.22% in [4]; 1.97% in assay [5]; 2.17% in assay [6]. Further, the inhibition was 2.14% in [7]; 0.56% in assay [8]; 1.08% in assay [9]; -1.03% in assay [10]; -0.05% in [11]; 0.08% in [12]. For the same compound, the inhibition in [13] is 2.08%; in assay [14], 1.14%; in [15], 2.81%; in [16], 2.24%; in assay [17] it was 1.66%; in [18], -0.67%. Moreover, the inhibition in assay [19] is -0.16%; in assay [20] it was 0.65%.

The values above are taken from ChEMBL document CHEMBL1961873, “Compounds: GSK PKIS; Assays: Nanosyn kinase panel” (2012).
